Reference: the supplement of paper PMC6411743
± gives the standard deviation of the averaged measurements. About 5,400 targets were measured; listed, in parts, are those with the largest changes and a random draw of the rest.

Compound: Nc1nc2c(ncn2[C@@H]2O[C@H](COP(=O)(O)OP(=O)(O)OP(=O)(O)O)[C@@H](O)[C@H]2O)c(=O)[nH]1 [guanosine triphosphate]
Test: NP40-soluble protein abundance relative to vehicle (solubility fold change) (ratio); higher = more soluble protein in presence of GTP
Procedure: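 Solubility proteome profiling in Jurkat crude lysate. Lysate was treated with Mg-GTP (0.1-10 mM) for 10 min at room temperature and 3 min at 37 °C, then solubilised with 0.8% NP40 and benzonase, followed by ultracentrifugation. Proteins were quantified by TMT10 LC-MS/MS; the value is the NP40-soluble abundance relative to the NP40-processed vehicle, from 3 independent experiments.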

Sequence of UniProt Q32P51 (Q32P51 whole entry): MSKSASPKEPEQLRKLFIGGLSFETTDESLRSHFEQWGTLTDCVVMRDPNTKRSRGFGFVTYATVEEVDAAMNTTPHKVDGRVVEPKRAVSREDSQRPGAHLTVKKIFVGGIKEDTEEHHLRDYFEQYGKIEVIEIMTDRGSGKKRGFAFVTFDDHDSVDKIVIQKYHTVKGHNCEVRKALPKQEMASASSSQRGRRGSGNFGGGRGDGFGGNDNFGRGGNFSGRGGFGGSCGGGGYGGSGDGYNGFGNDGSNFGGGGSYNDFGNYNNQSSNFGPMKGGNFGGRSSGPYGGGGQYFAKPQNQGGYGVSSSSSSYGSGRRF
Sequence of UniProt Q04721 (Q04721 whole entry): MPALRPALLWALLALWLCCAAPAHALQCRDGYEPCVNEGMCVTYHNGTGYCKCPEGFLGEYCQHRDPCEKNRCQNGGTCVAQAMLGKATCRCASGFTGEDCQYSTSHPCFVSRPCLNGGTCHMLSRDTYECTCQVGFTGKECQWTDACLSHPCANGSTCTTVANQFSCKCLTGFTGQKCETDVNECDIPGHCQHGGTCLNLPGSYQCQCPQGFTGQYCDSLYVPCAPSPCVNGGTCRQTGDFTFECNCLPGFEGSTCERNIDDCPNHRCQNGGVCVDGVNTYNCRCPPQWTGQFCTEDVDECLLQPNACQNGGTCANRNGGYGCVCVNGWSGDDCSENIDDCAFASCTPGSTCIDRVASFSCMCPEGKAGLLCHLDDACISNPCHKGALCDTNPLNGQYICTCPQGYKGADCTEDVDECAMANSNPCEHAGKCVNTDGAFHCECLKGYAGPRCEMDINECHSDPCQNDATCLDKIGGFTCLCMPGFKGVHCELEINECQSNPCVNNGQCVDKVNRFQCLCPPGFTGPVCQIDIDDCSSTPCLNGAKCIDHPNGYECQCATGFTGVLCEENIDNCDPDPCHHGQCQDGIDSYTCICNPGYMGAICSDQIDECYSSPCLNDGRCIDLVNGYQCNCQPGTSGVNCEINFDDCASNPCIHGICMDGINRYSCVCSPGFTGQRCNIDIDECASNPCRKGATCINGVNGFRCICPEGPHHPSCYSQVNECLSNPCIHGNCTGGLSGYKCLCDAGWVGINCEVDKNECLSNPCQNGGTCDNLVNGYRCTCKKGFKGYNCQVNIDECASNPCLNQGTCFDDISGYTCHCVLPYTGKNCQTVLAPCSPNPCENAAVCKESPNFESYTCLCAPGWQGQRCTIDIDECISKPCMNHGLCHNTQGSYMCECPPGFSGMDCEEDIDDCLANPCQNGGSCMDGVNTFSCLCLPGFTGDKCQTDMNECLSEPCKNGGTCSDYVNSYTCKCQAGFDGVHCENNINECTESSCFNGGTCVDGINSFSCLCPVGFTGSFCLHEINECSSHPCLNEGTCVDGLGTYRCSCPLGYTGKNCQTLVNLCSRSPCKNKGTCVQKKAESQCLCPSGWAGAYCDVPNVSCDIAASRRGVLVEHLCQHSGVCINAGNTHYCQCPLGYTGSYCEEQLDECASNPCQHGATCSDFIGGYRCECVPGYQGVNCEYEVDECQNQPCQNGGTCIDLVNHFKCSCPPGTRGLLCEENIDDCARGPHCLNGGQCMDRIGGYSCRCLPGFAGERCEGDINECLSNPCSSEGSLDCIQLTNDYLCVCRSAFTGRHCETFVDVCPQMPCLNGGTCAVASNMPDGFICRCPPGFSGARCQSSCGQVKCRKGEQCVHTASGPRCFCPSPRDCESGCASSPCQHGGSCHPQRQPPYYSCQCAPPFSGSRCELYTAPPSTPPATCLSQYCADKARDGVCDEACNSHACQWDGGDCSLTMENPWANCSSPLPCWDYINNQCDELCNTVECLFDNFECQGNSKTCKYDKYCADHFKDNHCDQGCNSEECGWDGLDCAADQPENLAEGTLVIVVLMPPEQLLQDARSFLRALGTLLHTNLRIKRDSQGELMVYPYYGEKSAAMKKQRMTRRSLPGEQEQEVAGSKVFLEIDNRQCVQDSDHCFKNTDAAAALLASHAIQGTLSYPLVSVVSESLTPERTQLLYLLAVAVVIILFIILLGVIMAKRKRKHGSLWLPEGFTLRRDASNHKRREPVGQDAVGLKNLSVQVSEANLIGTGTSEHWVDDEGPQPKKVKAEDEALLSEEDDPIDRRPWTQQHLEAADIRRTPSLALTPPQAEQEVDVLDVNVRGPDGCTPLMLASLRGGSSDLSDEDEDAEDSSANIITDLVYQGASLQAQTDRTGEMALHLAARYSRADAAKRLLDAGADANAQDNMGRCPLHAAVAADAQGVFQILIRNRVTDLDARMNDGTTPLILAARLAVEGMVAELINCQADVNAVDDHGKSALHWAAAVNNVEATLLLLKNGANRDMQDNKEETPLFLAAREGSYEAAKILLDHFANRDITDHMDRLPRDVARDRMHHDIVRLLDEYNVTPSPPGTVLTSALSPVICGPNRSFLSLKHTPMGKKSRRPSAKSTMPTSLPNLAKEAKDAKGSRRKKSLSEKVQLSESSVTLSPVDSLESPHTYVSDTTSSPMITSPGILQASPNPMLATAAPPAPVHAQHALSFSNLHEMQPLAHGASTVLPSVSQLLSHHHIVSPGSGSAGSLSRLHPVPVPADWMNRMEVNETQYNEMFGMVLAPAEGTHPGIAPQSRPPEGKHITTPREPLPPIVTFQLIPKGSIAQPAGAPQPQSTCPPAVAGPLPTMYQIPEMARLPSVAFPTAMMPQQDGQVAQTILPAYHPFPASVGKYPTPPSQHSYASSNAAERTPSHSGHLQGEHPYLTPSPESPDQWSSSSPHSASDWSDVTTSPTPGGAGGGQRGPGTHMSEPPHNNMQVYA
Sequence of UniProt Q14974 (Q14974 whole entry): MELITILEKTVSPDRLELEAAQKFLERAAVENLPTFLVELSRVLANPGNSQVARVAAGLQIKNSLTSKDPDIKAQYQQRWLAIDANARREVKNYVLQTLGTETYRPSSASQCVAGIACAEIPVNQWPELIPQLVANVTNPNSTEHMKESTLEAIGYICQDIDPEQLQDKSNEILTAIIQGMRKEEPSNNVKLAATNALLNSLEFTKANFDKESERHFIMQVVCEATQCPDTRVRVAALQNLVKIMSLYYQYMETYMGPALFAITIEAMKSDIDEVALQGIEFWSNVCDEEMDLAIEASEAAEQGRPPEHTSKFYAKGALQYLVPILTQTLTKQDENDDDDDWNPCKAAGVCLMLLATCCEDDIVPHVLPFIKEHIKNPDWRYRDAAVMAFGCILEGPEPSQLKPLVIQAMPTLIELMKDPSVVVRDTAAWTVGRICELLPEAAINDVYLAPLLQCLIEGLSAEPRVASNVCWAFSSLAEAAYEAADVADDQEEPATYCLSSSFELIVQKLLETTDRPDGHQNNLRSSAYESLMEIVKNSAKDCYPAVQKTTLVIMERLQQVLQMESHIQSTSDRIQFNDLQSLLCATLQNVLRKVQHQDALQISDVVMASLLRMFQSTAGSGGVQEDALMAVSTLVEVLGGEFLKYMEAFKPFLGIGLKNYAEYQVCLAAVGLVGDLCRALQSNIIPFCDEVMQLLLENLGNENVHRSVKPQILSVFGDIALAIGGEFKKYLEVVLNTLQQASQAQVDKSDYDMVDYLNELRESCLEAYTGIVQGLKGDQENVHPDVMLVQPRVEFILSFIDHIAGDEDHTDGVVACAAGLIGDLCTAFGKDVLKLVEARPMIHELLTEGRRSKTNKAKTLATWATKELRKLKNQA

Row | Target | NP40-soluble protein abundance (concentration: 0.1mM) | NP40-soluble protein abundance (concentration: 0.5mM) | NP40-soluble protein abundance (concentration: 1mM) | NP40-soluble protein abundance (concentration: 2mM) | NP40-soluble protein abundance (concentration: 4mM) | NP40-soluble protein abundance (concentration: 6mM) | NP40-soluble protein abundance (concentration: 8mM) | NP40-soluble protein abundance (concentration: 10mM)
1 | NOTCH2 (UniProt Q04721) | 0.991 ± 0.023 | 1.03 ± 0.042 | 1.086 ± 0.0064 | 1.12 ± 0.069 | 0.967 ± 0.22 | 1.08 ± 0.23 | 1.08 ± 0.028 | 1.06 ± 0.08
2 | KPNB1 (UniProt Q14974) | 0.986 ± 0.053 | 0.988 ± 0.03 | 1.01 ± 0.035 | 0.989 ± 0.037 | 1.01 ± 0.041 | 0.993 ± 0.033 | 1 ± 0.033 | 0.992 ± 0.028
3 | MDC1 (UniProt Q14676) | 1.1 ± 0.024 | 1.14 ± 0.042 | 1.23 ± 0.053 | 1.41 ± 0.11 | 1.66 ± 0.17 | 1.77 ± 0.21 | 1.86 ± 0.29 | 1.92 ± 0.36
4 | UniProt Q02447-3 | 0.995 ± 0.021 | 1 ± 0.078 | 1.01 ± 0.033 | 0.984 ± 0.067 | 0.983 ± 0.049 | 1.01 ± 0.084 | 1.08 ± 0.055 | 1.05 ± 0.016
5 | HNRNPA1L2 (UniProt Q32P51) | 1.34 ± 0.52 | 1.32 ± 0.58 | 1.8 ± 0.79 | 1.49 ± 0.44 | 1.47 ± 0.51 | 1.67 ± 0.65 | 1.92 ± 0.8 | 1.58 ± 0.35
